According to PubChem BioAssay (EPA / NIEHS):
Records with an inconclusive call do not appear. Activity calls are given as the source filed them. How the source made its calls: active means hit-call score of the fitted dose curve at least 0.9, where 1 is the maximum; inconclusive means response in the unintended direction; inactive means score below 0.9.

read-out: xenobiotic metabolism (CYP1A1), CYP1A1 (gene 1543); assay: CLD_CYP1A1_6hr: CellzDirect (CLD) Gene Expression Assay for xenobiotic metabolism (CYP1A1) at 6 hours (AID 2283661);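 on AC50: potency for transcript induction above DMSO vehicle baseline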
Procedure: CLD_6hr is a cell-based, multiplexed-readout assay that uses hepatocyte, a human liver primary cell, with measurements taken at 6 hours after chemical dosing in a 96-well plate.CLD_CYP1A1_6hr is one of 16 assay component(s) measured or calculated from the CLD_6hr assay. It is designed to make measurements of mRNA induction, a form of inducible reporter, as detected with chemiluminescence signals by Quantitative Nuclease Protection Assay (qNPA) technology.Data from the assay component CLD_CYP1A1_6hr was analyzed at the endpoint, CLD_CYP1A1_6hr, in the positive analysis fitting direction relative to DMSO as the negative control and baseline of activity. Using a type of inducible reporter, gain-of-signal activity can be used to understand changes in the reporter gene as they relate to the gene CYP1A1. Furthermore, this assay endpoint can be referred to as a primary readout. To generalize the intended target to other relatable targets, this assay endpoint is annotated to the cyp intended target family, where subfamily is xenobiotic metabolism.
Human hepatocyte cultures were treated daily for two consecutive days with fresh dosing solutions containing appropriate concentrations of the 320 ToxCast chemicals (chemical identities were blinded to CellzDirect and other ToxCast collaborators), vehicle control (0.2% DMSO), and positive control inducers as summarized in Table 1. Due to the large number of treatment groups and chemicals examined, the ToxCast chemicals were divided into two groups (spanning two independent cultures of hepatocytes from separate donor preparations (Hu778: ToxCast plates 1 and 2; Hu776: ToxCast plates 3 and 4). Each preparation of human hepatocyte cultures was treated with respective vehicle control, medium only control, set of six positive controls/reference chemicals for the five hepatic receptor pathways, and a subset of eight of the ToxCast chemicals (indoxacarb, pyrithiobac-sodium, norflurazon, cyhalofop-butyl, methomyl, thiram, acetochlor, and propiconazole). These replicate data, coupled with internal replicates designed within the blinded ToxCast chemical library, provided additional data to evaluate interindividual differences between hepatocyte preparations and their potential impact on chemical profiles.Cell morphology and integrity were evaluated using phase-contrast microscopy as an indicator of hepatocyte cell health (Tyson & Green, 1987). Cultures for each treatment group (i.e., media, vehicle [0.2% DMSO], positive control inducers [multiple concentrations], and the ToxCast chemicals [multiple concentrations]) were observed and cell morphology was assessed relative to vehicle control cultures at each harvest time point (0, 6, 24, or 48 h). […] Images were evaluated at the conclusion of the study to assess changes in cell integrity and account for the effects of chemical exposure on uncharacteristic changes in concentration-dependent gene expression profiles. The results from these determinations of apparent cytotoxicity were annotated (yes/no) alongside the corresponding qNPA data for reference.At the conclusion of each treatment period, hepatocyte cultures (96-well) were washed with 1 volume of HBSS, lysed by addition of 25 ul ArrayPlate lysis buffer (HTG, Tucson, AZ), and 70 ul/well of Denaturation Oil, denatured by incubation at 95C for 10 min, and frozen at approximately -70C until analysis by nuclease protection assay (qNPA) (Roberts et al., 2007). For qNPA analysis, cell lysates were thawed at 50C for approximately 30 min, qNPA probes were added, and samples were incubated at 95C for 10 min to begin the detection process by denaturing the target RNA, dissociating the duplexes and secondary structure hybridization. At the conclusion of the hybridization period, S1 nuclease reagent was added to each sample to digest all nonprotected nucleotides at 50C for 60-90 min. […]

Structure (SMILES) | AC50 | outcome
CC(C)C1(C)N=C(c2ncccc2C(=O)O)NC1=O (stereo not given) | 1.9 µM (active) | –
CCN(CC)C(=O)C(C)Oc1cccc2ccccc12 (stereo not given) | 3.97 µM (active) | –
COCC(C)N(C(=O)CCl)c1c(C)csc1C (stereo not given) | – | inactive
N#Cc1c[nH]cc1-c1cccc2c1OC(F)(F)O2 | 0.9 µM (active) | –
CCNP(=S)(OC)O/C(C)=C/C(=O)OC(C)C (stereo not given) | 3.37 µM (active) | –
CSC(=O)c1c(C(F)F)nc(C(F)(F)F)c(C(=O)SC)c1CC(C)C | 5.31 µM (active) | –
Cc1c(COC(=O)[C@@H]2[C@H](/C=C(\Cl)C(F)(F)F)C2(C)C)cccc1-c1ccccc1 | – | inactive
CCOc1nc(C(Cl)(Cl)Cl)ns1 | 8.85 µM (active) | –
CC(C)(C)C(=O)C(Oc1ccc(Cl)cc1)n1cncn1 (stereo not given) | 3.97 µM (active) | –
Cn1c(-c2ccccc2)cc(-c2ccccc2)[n+]1C | – | inactive
CC(C)Oc1cccc(NC(=O)c2ccccc2C(F)(F)F)c1 | 3 µM (active) | –
CCN(CC)c1nc(C)cc(OP(=S)(OC)OC)n1 | 4.71 µM (active) | –
CCOC(=O)C(C)OC(=O)c1cc(Oc2ccc(C(F)(F)F)cc2Cl)ccc1[N+](=O)[O-] (stereo not given) | 4.58 µM (active) | –
CCC(C)n1c(=O)[nH]c(C)c(Br)c1=O (stereo not given) | 7.21 µM (active) | –
COC(=O)NS(=O)(=O)c1ccc(N)cc1 | – | inactive
COC(=O)NC(=S)Nc1ccccc1NC(=S)NC(=O)OC | 5.11 µM (active) | –
Clc1cccc(C(Cl)(Cl)Cl)n1 | 20 µM (active) | –
CN=C=S | – | inactive
CCOc1nc(F)cc2nc(S(=O)(=O)Nc3c(Cl)cccc3Cl)nn12 | – | inactive
O=C(Nc1ccccc1-c1ccc(Cl)cc1)c1cccnc1Cl | 2.46 µM (active) | –

Structure (SMILES) | AC50 | outcome
C=CCOC(=O)C(C)(C)OC(=O)c1cc(-n2c(=O)cc(C(F)(F)F)n(C)c2=O)ccc1Cl | – | inactive
COc1ccc(-c2ccccc2)cc1NNC(=O)OC(C)C | 0.429 µM (active) | –
CNC(=O)N(C)c1nnc(C(C)(C)C)s1 | 0.00579 µM (active) | –
O=P(O)(O)CCCl | – | inactive
CC(C)NC(=O)N1CC(=O)N(c2cc(Cl)cc(Cl)c2)C1=O | 8.11 µM (active) | –
CC(C)N1C(=O)N(c2ccccc2)CSC1=NC(C)(C)C | – | inactive
CCOc1cc(C(C)(C)C)ccc1C1COC(c2c(F)cccc2F)=N1 (stereo not given) | – | inactive
COCC(=O)N(c1c(C)cccc1C)C(C)C(=O)OC (stereo not given) | 20 µM (active) | –
CCOP(=O)(OCC)Oc1nc(Cl)c(Cl)cc1Cl | 3.92 µM (active) | –
Cc1cnc(C2=NC(C)(C(C)C)C(=O)N2)c(C(=O)O)c1 (stereo not given) | – | inactive
C=C(C)CN(CC)c1c([N+](=O)[O-])cc(C(F)(F)F)cc1[N+](=O)[O-] | – | inactive
OC(c1ccc(Cl)cc1)(c1ccc(Cl)cc1)C(Cl)(Cl)Cl | – | inactive
CNC(=O)Oc1cccc2ccccc12 | 4.68 µM (active) | –
COP(=S)(OC)Oc1ccc([N+](=O)[O-])c(C)c1 | 1.22 µM (active) | –
CCNC(=O)NC(=O)C(C#N)=NOC | – | inactive
CCCCC(O)(Cn1cncn1)c1ccc(Cl)cc1Cl (stereo not given) | 0.532 µM (active) | –
CC1(C)C(C=C(Cl)Cl)C1C(=O)OC(C#N)c1cccc(Oc2ccccc2)c1 (stereo not given) | 2.78 µM (active) | –
O=c1n(Cl)c(=O)n(Cl)c(=O)n1Cl | 11.3 µM (active) | –
CCSC(=O)N1CCCCCC1 | – | inactive
Nc1c(Cl)c(F)nc(OCC(=O)O)c1Cl | – | inactive
